Experimental data from PubChem BioAssay AID1851 (National Center for Advancing Translational Sciences (NCATS), 2009).
About 5,100 (32%) of roughly 16,000 compounds were called active. Another 25% or so got no clear call; they are omitted. The list shows a part of the results. Unmarked numbers belong to inactive results. Calls follow the shape of the dose curve; as a rule, active = well fitted curve in the direction sought with a large enough effect; inconclusive = small, poorly fitted or top-dose-only effect, or effect the other way; inactive = no such curve, though single readings can be large or run the other way.

These compounds were tested against Cytochrome P450 3A4 (Homo sapiens) (UniProt P08684) (assay: Cytochrome panel assay with activity outcomes). Settings: recombinant CYP, pro-luciferin dealkylation, luminescence, p450-cyp3a4; series mostly up to 57.1 µM; activity, negative = inhibition: at the top concentration.
% is scaled to controls: 0 for no effect and ±100 for the full control effect.

Cytochrome P450 3A4 (Homo sapiens), sequence (P08684 whole entry, looked up): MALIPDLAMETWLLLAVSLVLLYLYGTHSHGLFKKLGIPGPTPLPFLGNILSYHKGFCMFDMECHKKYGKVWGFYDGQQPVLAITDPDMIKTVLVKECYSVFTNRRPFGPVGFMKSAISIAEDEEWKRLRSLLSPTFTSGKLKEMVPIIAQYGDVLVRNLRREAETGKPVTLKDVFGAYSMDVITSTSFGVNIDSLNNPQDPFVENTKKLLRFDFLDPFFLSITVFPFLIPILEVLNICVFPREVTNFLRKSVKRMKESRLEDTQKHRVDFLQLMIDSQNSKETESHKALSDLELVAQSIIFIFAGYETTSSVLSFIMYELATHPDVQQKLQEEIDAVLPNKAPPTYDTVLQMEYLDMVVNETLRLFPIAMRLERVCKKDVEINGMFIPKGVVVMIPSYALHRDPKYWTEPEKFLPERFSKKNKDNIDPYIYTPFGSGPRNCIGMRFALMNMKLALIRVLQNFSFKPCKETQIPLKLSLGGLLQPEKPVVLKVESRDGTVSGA

Question: For `CC(C)CC(=O)N[C@H](C(=O)N[C@H](C(=O)N[C@@H](CC(C)C)[C@H](O)CC(=O)N[C@@H](C)C(=O)N[C@@H](CC(C)C)[C@H](O)CC(=O)O)C(C)C)C(C)C`, which activity, negative = inhibition is on record?
Answer: -8.61% [at 25.6 µM]

Question: For `Cc1cccc(N(CC(=O)N2CCOCC2)S(C)(=O)=O)c1`, which “activity, negative = inhibition” value is on record?
Answer: -0.837%

Question: `Nc1nc(Nc2ccccc2)nc2c1ncn2[C@@H]1O[C@@H](CO)[C@H](O)[C@H]1O` was tested. Which “activity, negative = inhibition” value did it give?
Answer: -18.5%

Question: Which AC50 does the source give for `O=C(CCCn1c(=S)[nH]c2ccc(Br)cc2c1=O)N1CCN(c2ccccn2)CC1` here?
Answer: 1.26 µM (active)

Question: `COc1cccc(Cn2c(=O)c(-c3cc(F)cc(F)c3)nc3cnc(N4CCNCC4)nc32)c1` was tested. Which AC50 did it give?
Answer: 25.1 µM (active)

Question: `O=C(Cn1c(-c2cscn2)nc2ccccc21)Nc1cc(F)ccc1F` was tested. Which AC50 did it give?
Answer: 14.1 µM (active)

Question: How did the activity, negative = inhibition turn out when `C[N+](C)(C)c1nc(N)nc2c1ncn2[C@H]1O[C@@H](CO)[C@@H](O)[C@H]1O` was run?
Answer: 16.1% [at 11.4 µM]

Question: With `CN(C)Cc1ccc(C(C)(C)C)cc1-c1cc(C(C)(C)C)ccc1CN(C)C` as the compound, how does the activity, negative = inhibition read?
Answer: 0.94% [at 11.4 µM]

Question: For `C[C@@H]1C[C@H](OC(=O)[C@@H](O)c2ccccc2)CC(C)(C)N1C`, which activity, negative = inhibition is on record?
Answer: -14.4% [at 25.6 µM]

Question: `CCC(C)(C)c1ccc(Oc2cccc(C(=O)O)c2)cc1` was tested. Which activity, negative = inhibition did it give?
Answer: -2.44% [at 11.4 µM]

Question: With `CCOC(=O)Nc1ccc(C(=O)NCC2CCCO2)cc1` (stereo not drawn) as the compound, how does the AC50 read?
Answer: inactive

Question: How did the AC50 turn out when `CCOC(=O)C1=C(c2ccccc2)N=c2s/c(=C\c3ccc(O)cc3)c(=O)n2C1c1cccs1` (stereo not drawn) was run?
Answer: 3.55 µM (active)

Question: `CNC(=O)[C@H](C)[C@H]1C[C@]1(C)[C@H](NC(=O)OCc1ccccc1)c1ccccc1` was tested. Which AC50 did it give?
Answer: 2 µM (active)

Question: How did the AC50 turn out when `S=c1[nH]nc(CCc2ccccc2)n1Cc1ccccc1` was run?
Answer: 7.94 µM (active)

Question: Which “activity, negative = inhibition” value does the source give for `O=C(Nc1ccccc1)N1CCC2(CC1)CCN(C(=O)c1cnccn1)CC2` here?
Answer: 11.4%

Question: Which “activity, negative = inhibition” value does the source give for `CC[N+](CC)(CC)CCOc1cccc(OCC[N+](CC)(CC)CC)c1OCC[N+](CC)(CC)CC` here?
Answer: 5.02%

Question: For `CC(C)NC(=O)C1CC(=O)N(c2ccc(F)c(Cl)c2)C1` (stereo not drawn), which activity, negative = inhibition is on record?
Answer: 5.88% [at 2.29 µM]

Question: With `CN(C)c1ccc(-c2ccc3ncnc(NC4CC4)c3c2)cc1` as the compound, how does the AC50 read?
Answer: 3.16 µM (active)

Question: How did the AC50 turn out when `c1cncc(CNc2ncncc2-c2cccnc2)c1` was run?
Answer: 2 µM (active)

Question: With `CN1CCN(c2ncncc2-c2ccc(C(=O)N(C)C)cc2)CC1` as the compound, how does the AC50 read?
Answer: 15.8 µM (active)

Question: How did the AC50 turn out when `O=C(NCCCN1CCCCCC1)[C@@H](c1ccccc1)C1CCCCC1` was run?
Answer: 3.98 µM (active)

Question: Which “activity, negative = inhibition” value does the source give for `CCCS(=O)(=O)N1CCN(CC2CC=CCC2)CC1` (stereo not drawn) here?
Answer: -20.2%

Question: `CSCC[C@@H]1NC(=O)C/C=C\[C@@H](C)COC(=O)[C@@H](C)COC1=O` was tested. Which “activity, negative = inhibition” value did it give?
Answer: -21.5% [at 11.4 µM]

Question: With `Cc1cc2c(c(=O)o1)[C@@H](O)[C@H]1O[C@@H]1C2=O` as the compound, how does the “activity, negative = inhibition” value read?
Answer: -17.6% [at 11.4 µM]

Question: How did the AC50 turn out when `Cc1ccc(S(=O)(=O)NCCn2c(C)cc3ccccc32)cc1` was run?
Answer: 5.01 µM (active)

Question: Which activity, negative = inhibition does the source give for `CCCC1C(=O)N(c2ccccc2)C1c1ccccc1` (stereo not drawn) here?
Answer: 1.96% [at 2.29 µM]

Question: For `O=C(CN(Cc1ccccc1)S(=O)(=O)c1ccc2c(c1)OCCO2)N/N=C/c1ccc(F)cc1`, which activity, negative = inhibition is on record?
Answer: 0.145% [at 2.29 µM]

Question: With `Cc1cc(NC(=O)CSc2nc3ccccc3c(=O)n2CCCC(=O)NCc2ccco2)n[nH]1` as the compound, how does the AC50 read?
Answer: 3.55 µM (active)

Question: `CN(C)c1ncc2nc(-c3ccc(F)cc3)c(=O)n(CCC#N)c2n1` was tested. Which “activity, negative = inhibition” value did it give?
Answer: -6.39%

Question: Which AC50 does the source give for `Cc1ccc(CNC(=O)C2(NC(=O)Nc3ccc(C)cc3)CCCCC2)cc1` here?
Answer: 2.51 µM (active)

Question: `O=C(O)/C(=C\c1ccccc1)c1ccccc1` was tested. Which activity, negative = inhibition did it give?
Answer: -6.04% [at 11.4 µM]

Question: For `COc1ccc(-n2c(=O)c(C)nc3cnc(Nc4ccccc4)nc32)cc1`, which AC50 is on record?
Answer: 12.6 µM (active)

Question: For `Oc1ccc2ccccc2c1/C=C\c1ccc2c(Br)cc(Br)c(O)c2n1`, which activity, negative = inhibition is on record?
Answer: -13.3% [at 11.4 µM]

Question: `COC(=O)[C@@]1(Cc2ccc(OC)cc2)[C@@H]2[C@@H](CC(=O)[C@H]2CC(=O)C(=O)N2CCCC2)CN1C(=O)c1ccccc1` was tested. Which AC50 did it give?
Answer: 0.794 µM (active)

Question: With `COc1cc(-c2ccc(=O)[nH]n2)ccc1OC(F)F` as the compound, how does the “activity, negative = inhibition” value read?
Answer: -15.5% [at 25.6 µM]

Question: For `CCNC(=O)NC1(C(=O)Nc2ccc3c(c2)OCCO3)CCCCC1`, which “activity, negative = inhibition” value is on record?
Answer: -6.09%

Question: How did the “activity, negative = inhibition” value turn out when `COc1ccc(C2=NOC(C(=O)NCc3ccco3)C2)cc1OC` (stereo not drawn) was run?
Answer: -25.1%

Question: How did the “activity, negative = inhibition” value turn out when `CNc1csc(C)c(C)c1=O` was run?
Answer: -19.3%

Question: How did the “activity, negative = inhibition” value turn out when `CCOC(=O)Cc1c(C)nc2c(C#N)c[nH]n2c1=O` was run?
Answer: -0.582%

Question: `COc1ccc(CNc2ccnc(-c3ccc4c(c3)OCO4)n2)c(OC)c1` was tested. Which AC50 did it give?
Answer: 1 µM (active)

Question: With `Cc1cccc(C(=O)NN(C)c2nc(-c3ccccc3)nnc2C(F)(F)F)c1` as the compound, how does the “activity, negative = inhibition” value read?
Answer: -22.4%

Question: Which AC50 does the source give for `COc1ncc2nc(-c3cccs3)c(=O)n(C)c2n1` here?
Answer: 15.8 µM (active)

Question: Which “activity, negative = inhibition” value does the source give for `CCOC(=O)N1CCN(C(=O)CN(C)S(=O)(=O)c2ccc3c(c2)C(C)(C)C(=O)N3C)CC1` here?
Answer: -22.1%

Question: `CC1=C(C(=O)N2CCCCCC2)C2(CCC(C)CC2)OC1=O` (stereo not drawn) was tested. Which AC50 did it give?
Answer: 11.2 µM (active)

Question: With `Nc1nc(Sc2ccc([N+](=O)[O-])c3nonc23)c2[nH]cnc2n1` as the compound, how does the activity, negative = inhibition read?
Answer: -24.7% [at 11.4 µM]

Question: How did the “activity, negative = inhibition” value turn out when `COc1ncc2nc(-c3cccs3)c(=O)n(-c3ccccc3)c2n1` was run?
Answer: -29.3%

Question: Which AC50 does the source give for `CN(C)c1ncnc2ccc(-c3cccc(C#N)c3)cc12` here?
Answer: 12.6 µM (active)

Question: For `COc1ccc2[nH]cc(CCNc3nc(-c4ccoc4)nc4ccccc34)c2c1`, which AC50 is on record?
Answer: 3.16 µM (active)

Question: `Cc1cc(C)cc(N(C(=O)C2CCCC2)C2C=CS(=O)(=O)C2)c1` (stereo not drawn) was tested. Which activity, negative = inhibition did it give?
Answer: -15.4% [at 2.29 µM]

Question: For `S=C(S)NCCN1CCNCC1`, which activity, negative = inhibition is on record?
Answer: -13.6% [at 11.4 µM]

Question: How did the AC50 turn out when `C[C@@]12C[C@H](O)[C@@H]3[C@H](CCC4=CC(=O)CC[C@]43C)[C@H]1CC[C@@H]2c1csc(N)n1` was run?
Answer: 2.51 µM (active)

Question: How did the AC50 turn out when `N#Cc1nc(-c2cccs2)oc1NCc1ccccc1` was run?
Answer: 12.6 µM (active)

Question: Which “activity, negative = inhibition” value does the source give for `CCOc1ccc(-c2nnc3ccc(SC)nn23)cc1` here?
Answer: 9.6%

Question: `Cc1nc(NS(=O)(=O)c2ccc(Br)cc2)c2c3c(sc2n1)CCC3` was tested. Which AC50 did it give?
Answer: 11.2 µM (active)

Question: For `COc1ccc(-c2nnc3n2N=C(C)CS3)cc1`, which “activity, negative = inhibition” value is on record?
Answer: -7.27%

Question: For `Cc1nn(C(=O)CN2C(=O)c3ccccc3C2=O)c(C)c1Br`, which “activity, negative = inhibition” value is on record?
Answer: 11.3%

Question: For `CC(=O)Nc1ccc2c(c1)OCCO2`, which “activity, negative = inhibition” value is on record?
Answer: 8.82%

Question: For `CCCCCCCCCCCCCCCCCC(=O)O[C@H](CC(=O)O)C[N+](C)(C)C`, which “activity, negative = inhibition” value is on record?
Answer: -3.53%
